Here are results for 26 compounds from PubChem BioAssay (Tox21).

The nature of assay [1]: cAMP Responsive Elements (CRE) small molecule antagonists, cell-based qHTS assay: qHTS cell viability counter screen (AID 2060913). Also: nearly all actives have a fitted effect of over 40% in size. The settings on record: CRE-bla HEK293T viability, CellTiter-Glo luminescence, 5 h; series mostly up to 92.4 µM. In a few lines: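 Cytotoxicity read in the same wells as the CRE-bla HEK293T antagonist assay: after 3 h compound with 0.25 uM NKH477 final and 2 h beta-lactamase substrate, CellTiter-Glo luminescence measured.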

The nature of assay [2]: cAMP Responsive Elements (CRE) small molecule agonists, cell-based qHTS assay: qHTS cell viability counter screen (AID 2060914). Also: nearly all actives have a fitted effect of over 50% in size. The settings on record: CRE-bla HEK293T viability, CellTiter-Glo luminescence, 5 h; series mostly up to 92.4 µM. In a few lines:
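Cytotoxicity was measured as ATP luminescence (CellTiter-Glo, 30 min at room temperature) in the same wells as the CRE-bla FRET read-out. HEK293T CRE-bla cells had 3 h compound exposure at 37C/5% CO2.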

Inconclusive results are not listed. Entries that show only a call come without a potency. Calls of active or inactive are those of the source. Calls follow the shape of the dose curve; as a rule, active = well fitted cell-killing curve with a large enough effect in the repeat runs; inconclusive = weak or mixed curves, or effect the other way; inactive = flat fitted curve, though single readings scatter.

With `CC(CO)(CO)CO`, the Potency entry in assay [1] and in assay [2] was “inactive” in each case.
Regarding `CC(C)(C)c1ccc(OC(=O)c2ccccc2O)cc1`, the Potency result in assay [1] and in assay [2] was “inactive” throughout.
Take `COc1ccc(C2CNC(=O)C2)cc1OC1CCCC1` (configuration not stated): the Potency entry in assay [1] and in assay [2] was “inactive” each time.
Turning to `C=Cc1ccc(OC(C)=O)cc1`, the Potency entry in assay [1] and in assay [2] was “inactive” throughout.
Take `C=COCC(C)C`: the Potency result in assay [1] and in assay [2] was “inactive” in each case.
For `CCCCCC(C)=O`, the Potency result in assay [1] and in assay [2] was “inactive” in each case.
Consider `N#CCN(CC#N)CCN(CC#N)CC#N`, for which the Potency entry in assay [1] and in assay [2] was “inactive” each time.
Turning to `C=C(C)C(=O)OCC`, the Potency entry in assay [1] and in assay [2] was “inactive” each time.
As to `CN(C)CC/C=C1/c2ccccc2COc2ccc(CC(=O)O)cc21`, the Potency entry in assay [1] and in assay [2] was “inactive” each time.
Take `Oc1cccc(Nc2ccccc2)c1`: the Potency result in assay [1] and in assay [2] was “inactive” each time.
On to `CO[C@H]1O[C@H](CO)[C@@H](O)[C@H](O)[C@H]1O`, for which the Potency result in assay [1] and in assay [2] was “inactive” in each case.
On to `CC(=O)c1ccccc1N`, for which the Potency result in assay [1] and in assay [2] was “inactive” throughout.
In the case of `Nc1ccccc1S(=O)(=O)O`, the Potency result in assay [1] and in assay [2] was “inactive” each time.
For `CN(c1nccc(=O)[nH]1)C1CCN(c2nc3ccccc3n2Cc2ccc(F)cc2)CC1`, the Potency entry in assay [1] and in assay [2] was “inactive” each time.
Regarding `COc1cc(Cl)c(OC)cc1N`, the Potency result in assay [1] and in assay [2] was “inactive” each time.
Regarding `CC(C)c1cc(C(C)C)cc(C(C)C)c1`, the Potency result in assay [1] and in assay [2] was “inactive” in each case.
With `CCCCCCCCCCCCCCCC`, the Potency result in assay [1] and in assay [2] was “inactive” each time.
Take `COc1ccccc1O`: the Potency result in assay [1] and in assay [2] was “inactive” throughout.
Turning to `SCCc1cnccn1`, the Potency result in assay [1] and in assay [2] was “inactive” each time.
With `CCCc1ccccc1`, the Potency result in assay [1] and in assay [2] was “inactive” in each case.
`Oc1ccc(O)c2c(O)cccc12`: the Potency entry in assay [1] and in assay [2] was “inactive” each time.
On to `C#C[C@]1(O)CC[C@H]2[C@@H]3CCC4=CC(=O)CC[C@@H]4[C@H]3CC[C@@]21C`, for which the Potency entry in assay [1] and in assay [2] was “inactive” throughout.
With `CCOc1ccc2nc(N)sc2c1`, the Potency entry in assay [1] and in assay [2] was “inactive” each time.
Turning to `C=C[Si](OCCOC)(OCCOC)OCCOC`, the Potency result in assay [1] and in assay [2] was “inactive” throughout.
As to `CCc1ccccc1CC`, the Potency result in assay [1] and in assay [2] was “inactive” in each case.
In the case of `CCC(C)(C)C(=O)O`, the Potency entry in assay [1] and in assay [2] was “inactive” each time.
